# Data taken from PubChem BioAssay (NCATS).
# Inconclusive results are not listed. A call without a number means that no potency is given here. Active and inactive are the calls of the source. The call rests on the fitted dose curve; in most records, active means well fitted curve in the direction sought with a large enough effect; inconclusive means small, poorly fitted or top-dose-only effect, or another doubt; inactive means no such curve, though single readings can be large; an effect the other way counts as inactive or inconclusive.
# How the values were obtained:
# [1] = Primary qHTS for inhibitors of nuclear receptor binding SET domain protein 2 (NSD2) in an isogenic RCH-ACV NSD2 p.E1099K mutant (9B) (AID 1645876)
# [2] = Primary qHTS for inhibitors of nuclear receptor binding SET domain protein 2 (NSD2) in an RCH-ACV wild type WT cells (2C) (AID 1645877)
# Further: nearly all actives have a fitted effect of over 70% in size.
# Potency means the concentration at half of the fitted maximal effect.
Compound,Potency [1],Potency [2]
COc1ccc(C2(N(C)C(=O)c3ccc(NC(=O)c4ccco4)cc3)CCOCC2)cc1,inactive,inactive
C=C(COC(=O)C(O)C(O)CN)C12OC1C1(C)C(=CC2=O)C(O)C(O)CC1C (stereo not given),inactive,inactive
C[C@@H]1CC[C@@]23CC[C@]4(C)[C@@](C=CC5[C@@]6(C)CC[C@H](O)C(C)(C)C6CC[C@]54C)(OC2=O)C3[C@H]1C (stereo not given in full),inactive,inactive
CC(C)CCNC(=O)[C@H](CC(C)C)NC(=O)[C@H]1O[C@@H]1C(=O)O,inactive,inactive
COc1ccc2[nH]c(=O)c3c(c2c1)OC(C)(C)C=C3,14.5 µM (active),14.5 µM (active)
